Reference: PubChem BioAssay (NCI)
This is part of a sample that, as a whole, favours compounds with a hit. Of some 83,000 tested, about 20% had one in any assay.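 Single-concentration screen, 48 h exposure, 96-well plates. Endpoint: percent growth. Below 10 = active.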 Unmarked numbers belong to inactive results. Activity calls are given as the source filed them.

What was measured:
Assay in all cases: NCI-60 one-dose screen, 48 h (100 = growth as untreated, 0 = no growth, -100 = all killed)
SK-MEL-2 melanoma = conditions: 10 µM unless noted
EKVX NSCLC = conditions: 10 µM unless noted
SN12C renal = conditions: 10 µM unless noted
UO-31 renal = conditions: 10 µM unless noted
TK-10 renal = conditions: 10 µM unless noted
A498 renal = conditions: 10 µM unless noted
CCRF-CEM leukemia = conditions: 10 µM unless noted
MOLT-4 leukemia = conditions: 10 µM unless noted
ACHN renal = conditions: 10 µM unless noted
CAKI-1 renal = conditions: 10 µM

SMILES | growth (SK-MEL-2 melanoma) | growth (EKVX NSCLC) | growth (SN12C renal) | growth (UO-31 renal) | growth (TK-10 renal) | growth (A498 renal) | growth (CCRF-CEM leukemia) | growth (MOLT-4 leukemia) | growth (ACHN renal) | growth (CAKI-1 renal)
COc1ccc(Cl)cc1NC(=O)c1cc2c(n1C)-c1nc(NC(=O)C(C)C)sc1CC2 | 64.6% | 91.3% | 94.5% | 76.7% | 92% | 93.2% | 84.4% | 80.2% |  | 
C=C1C(=O)O[C@H]2[C@H]1CC/C(COC(=O)CCCC(=O)OC/C1=C/CC[C@@]3(C)O[C@H]3[C@H]3OC(=O)C(=C)[C@@H]3CC1)=C\CC[C@@]1(C)O[C@@H]21 | 19.5% | 51.1% | 15.1% | 13.6% | 7.23% (active) | 62.6% | -11.7% (active) | -19.1% (active) |  | 
C=CC(=O)NC(=O)Nc1ccccc1Cl | 86% | 94.7% | 83.5% | 59.8% | 45.2% | 109% | 37.2% | 39.6% |  | 
NS(=O)(=O)c1ccc(Nc2nc(O)c(/C=C3\C=Nc4ccccc43)s2)cc1 | 103% | 98.2% | 91.1% | 70.7% | 112% | 106% | 85.6% | 95.4% |  | 
COc1ccccc1P(c1ccccc1OC)c1ccccc1OC | 99.1% | 91% | 113% | 86.1% |  | 79.4% | 130% | 105% | 98.3% | 86.2%
O=C(Nc1cccc(-n2ccc3c(NC(=O)c4ccccc4)nccc32)c1)Nc1ccc(Cl)c(C(F)(F)F)c1 | -5.89% (active) | 32.8% | 19.2% | 27.8% |  | -3.31% (active) | 4.74% (active) | 12.8% | 13.1% | 7.43% (active)
O=C(Nc1ccc(-n2cc(-c3ccncc3)c(-c3ccc(O)c(Cl)c3)n2)cc1)c1ccc(Cl)c(C(F)(F)F)c1 | -0.332% (active) | 31.8% | 45.2% | 18.4% |  | 77.7% | 16.2% | 16.8% | 17.4% | 20.5%
COc1ccc(-c2nn(-c3ccc(NC(=O)c4cc(C(F)(F)F)cc(C(F)(F)F)c4)cc3)cc2-c2ccncc2)cc1Cl | 89.9% | 70.3% | 77.2% | 44.6% |  | 45.8% | 59% | 62.2% | 61.9% | 41.2%
CCOC(=O)CSc1nnc(-c2cc3c([nH]c4ccccc43)c(-c3cccc(O)c3)n2)n1-c1ccc(C)cc1 | 37.7% | 78.8% | 58.1% | 72.6% |  | 96.8% | 46.4% | 17.4% | 50.4% | 92.1%
O=C1COc2ccccc2C(=O)N1CCCCN1CCCCC1 | 95.4% | 98.5% | 99.2% | 91.7% |  | 114% | 69.4% | 83.2% | 99.2% | 103%
COc1cc(-c2nc(SCC(=O)Nc3ccc(C(C)=O)cc3)[nH]c(=O)c2C#N)cc(OC)c1OC | 35.9% | 33.8% | 29.5% | 49.3% |  | 18.5% | -11.9% (active) | 3.84% (active) | 41.6% | 61.5%
O=C(NCCNc1nccc(-c2c(-c3cccc(O)c3)nc3sccn23)n1)c1ccccc1 | 45.5% | 94.2% | 66.4% | 87.7% |  | 48% | 47.3% | 67.1% | 60.5% | 87.9%
O=C(Nc1ccc(-n2ccc3c(NC(=O)c4ccccc4)ncnc32)cc1)Nc1ccc(Cl)c(Cl)c1 | 11.7% | 27.3% | 15.8% | 9.15% (active) |  | 90.5% | -10.2% (active) | 28.7% | 27.8% | 30.8%
CCOC(=O)n1cnc2c(Cl)ncnc21 | 154% | 106% | 119% | 97% |  | 86% | 109% | 106% | 108% | 89.8%
O=C(Nc1ccc(-n2cc(-c3ccncc3)c(-c3ccc(O)c(Cl)c3)n2)cc1)c1cc(C(F)(F)F)cc(C(F)(F)F)c1 | 68.8% | 66.3% | 64.4% | 50.8% |  | 76.7% | 31.1% | 28.3% | 54.2% | 54.4%
CCN1CCN(Cc2ccc(NC(=O)Nc3cccc(-n4ccc5c(NC(=O)c6ccccc6)nccc54)c3)cc2C(F)(F)F)CC1 | 90.6% | 89.8% | 95.7% | 72.3% |  | 90% | 78.7% | 112% | 96% | 81%
Nc1ncnc2c1ccn2-c1cccc(NC(=O)c2cccc(C(F)(F)F)c2)c1 | 80.6% | 66.6% | 88.4% | 86.4% |  | 82.9% | 51.3% | 52.3% | 64.1% | 69.7%
O=C(Nc1ccc(-n2cc(-c3ccncc3)c(-c3ccc(O)c(Cl)c3)n2)cc1)c1ccc(Cl)c(Cl)c1 | 20.2% | 47.7% | 58.3% | 23% |  | 79.6% | 16.5% | 32.3% | 20.6% | 18.6%
CO[C@H]1/C=C/C=C/C=C/C[C@H](OC(=O)[C@@H](C)NC(=O)C2CCCCC2)[C@H](C)[C@@H](O)/C(C)=C\CCC2=CC(=O)C=C(NC(=O)C1)C2=O | -42.7% (active) | -17% (active) | -10% (active) | 5.46% (active) |  | -2.6% (active) | -0.0954% (active) | -10.4% (active) | -34.8% (active) | 16.3%
COc1ccc(-c2nn(-c3ccc(NC(=O)Nc4ccc(Cl)c(C(F)(F)F)c4)cc3)cc2-c2ccncc2)cc1Cl | -43.4% (active) | 11.1% | 16.5% | 3.92% (active) |  | -5.72% (active) | 6.6% (active) | 8.53% (active) | 7.51% (active) | -18.8% (active)
NCC(=O)NS(=O)(=O)OC[C@H]1O[C@@H](n2cnc3c(N)ncnc32)[C@H](O)[C@@H]1O | -34.4% (active) | 44.1% | 1.03% (active) | 6.08% (active) |  | -58.8% (active) | 21.7% | 1.15% (active) | 11.8% | 5.11% (active)
O=C(Nc1ccc(-n2cc(-c3ccncc3)c(-c3ccc(O)c(Cl)c3)n2)cc1)Nc1cccc(Cl)c1Cl | 66.8% | 44.9% | 83.1% | 57.2% |  | 68.7% | 38.2% | 39.1% | 47.8% | 67.3%
COc1ccc(-c2nnc(NC(=O)CN3CCN(c4cc5c(cc4F)c(=O)c(C(=O)O)cn5C4CC4)CC3)s2)cc1OC | 102% | 108% | 95.5% | 89.4% |  | 80.5% | 98.9% | 93% | 109% | 104%
Nc1nccc2c1ccn2-c1ccc(NC(=O)Nc2cccc(C(F)(F)F)c2)cc1 | 113% | 93.7% | 87.1% | 81.4% |  | 88.4% | 94.1% | 82.8% | 91.6% | 97.4%
CCOC(=O)c1[nH]c(-c2ccc(Cl)cc2)cc1-c1cccnc1 | 39.5% | 24.3% | 43.6% | 21% |  | -9.26% (active) | 9.2% (active) | 11.7% | 35.7% | 28.3%
CN1C(=O)C2(NN=C(c3cccc4ccccc34)S2)c2ccccc21 (stereo not drawn) | 37.1% | 24% | 31.5% | 18.5% |  | 47% | 9.4% (active) | 2.9% (active) | 30.5% | 25.7%
Cc1cc(NC(=O)c2cccc(C(F)(F)F)c2)ccc1-n1ccc2c(NC(=O)c3ccccc3)nccc21 | 101% | 94.1% | 94% | 78.5% |  | 112% | 88.3% | 87.8% | 106% | 93.1%
C[C@]12O[C@H]1[C@H](O)c1c(cc(O)c3c1C(=O)c1cccc(O)c1-3)C2=O | 99.3% | 97.8% | 88.8% | 91.1% |  | 86.4% | 92% | 86.6% | 99.3% | 99.9%
